Records with an inconclusive call do not appear. The source made the active and inactive calls. Calls come from the whole dose curve; as a rule, active = well fitted inhibition curve with a large enough effect; inconclusive = small, poorly fitted or top-dose-only effect; inactive = flat fitted curve, though single readings scatter.

Test [1] in a line: Drug repurposing screens with cells derived from glioblastoma tumor samples (AID 1345199). Note: nearly all actives have a fitted effect of over 40% in size. The following applies: GBM patient neurospheres viability, ATP luminescence, 48 h. In a few lines:
(§1)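 Four patient lines of CD133+ GBM neurospheres were screened at several concentrations; hits were retested in those lines plus three slower-growing GBM lines, using 48-hour treatment and ATP-based viability.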

The test system of the next test is astro (control astrocytes). The test is described as above. The following applies: viability, ATP luminescence, 48 h; series mostly up to 45.9 µM. An outline of the steps:
as §1

[2] abbreviates: at 45.9 µM (top of the series), tumour line B.
Where [3] appears, read: at 45.9 µM (top of the series), tumour line D.
[4] abbreviates: at 46.1 µM (top of the series), tumour line C.
% is set by controls: 0 for no effect and ±100 for the full control effect; potency is the fitted concentration of half-maximal effect.

Turning to `C=C1[C@@H]2CC[C@@H](C2)C1(C)C`, the values for the activity, negative = cell killing in test [1] (setting [2]) and in test [1] (setting [3]) were -1.58% (inactive) and -22% (inactive), respectively. The Potency result in the test on astro is “inactive”.
Regarding `CS(=O)(=O)c1ccc([C@@H](O)[C@@H](COC(=O)CN)NC(=O)C(Cl)Cl)cc1`, the results for the activity, negative = cell killing in test [1] (setting [2]) and in test [1] (setting [4]) were -20.1% (inactive) and -21.6% (inactive), respectively. Moreover, the Potency entry in the test on astro is “inactive”.
On to `O=C(O[C@H]1CN2CCC1CC2)N1CCc2ccccc2[C@@H]1c1ccccc1`, for which, in the test on astro, the Potency result was “inactive”.
For the compound `O=C(NNCS(=O)(=O)O)c1ccncc1`, the activity, negative = cell killing was -4.21% (inactive) in test [1] (setting [2]) and -67.1% (inactive) in test [1] (at 46 µM (top of the series), tumour line A). Also, the Potency result with astro was “inactive”.
As for `Cc1cc(-c2ccc(N=Nc3ccc4c(S(=O)(=O)O)cc(S(=O)(=O)O)c(N)c4c3O)c(C)c2)ccc1N=Nc1ccc2c(S(=O)(=O)O)cc(S(=O)(=O)O)c(N)c2c1O`, the Potency with astro is 17.8 µM (active).
Same read-out and setting: for `CC(C)OC(=O)Nc1ccc2nc(-c3cscn3)[nH]c2c1` the value was 2.82 µM (active); for `CCCCCCCCCc1ccc(OCCOCCO)cc1`, 12.6 µM (active); for `CCN(CC)CCCC(C)Nc1cc(/C=C/c2ccccc2Cl)nc2cc(Cl)ccc12` (centres undefined), “inactive”.
On to `CCN(CC)C(=O)c1cccnc1`, for which the activity, negative = cell killing in test [1] (setting [2]) is -8.29% (inactive); in test [1] (setting [4]), -25.5% (inactive). In addition, the Potency result with astro was “inactive”.
With `O=C(c1cc2ccccc2o1)N1CCN(Cc2ccccc2)CC1`, in test [1] (setting [2]), the activity, negative = cell killing was -15.4% (inactive). The Potency in test [1] (tumour line A) is 11.2 µM (active). Further, the Potency result with astro is “inactive”.
Regarding `CC[C@@]1([C@@H]2O[C@@H]([C@H]3O[C@@](O)(CO)[C@H](C)C[C@@H]3C)C[C@@H]2C)CC[C@H]([C@]2(C)CC[C@]3(C[C@H](O)[C@@H](C)[C@@H]([C@@H](C)[C@@H](OC)[C@H](C)C(=O)O)O3)O2)O1` (stereo in doubt), in the test on astro, the Potency is 14.1 µM (active).
On to `CN(C)C(=O)CCSC(SCCC(=O)O)c1cccc(/C=C/c2ccc3ccc(Cl)cc3n2)c1` (centres undefined), for which the Potency with astro is 17.8 µM (active).
As to `CC(=C\c1ccccc1)/C=C1/SC(=S)N(CC(=O)O)C1=O`, the activity, negative = cell killing in test [1] (setting [3]) is -25% (inactive); in test [1] (setting [4]), -14.3% (inactive). The Potency result in the test on astro is “inactive”.
Turning to `CCN(CC)CCOc1ccc2nc(N(C)C)sc2c1`, in the test on astro, the Potency result is “inactive”.
As to `COc1ccc2c(c1)OC(C)(C)C(c1ccccc1)C2c1ccc(OCCN2CCCC2)cc1` (centres undefined), in the test on astro, the Potency is 35.5 µM (active).
As for `CCN(CC)CCC(=O)N1c2ccccc2Sc2ccc(C(F)(F)F)cc21`, the Potency result in the test with astro was “inactive”.
As to `Cc1cc(-c2ccc(N=Nc3c(S(=O)(=O)O)cc4cc(S(=O)(=O)O)cc(N)c4c3O)c(C)c2)ccc1N=Nc1c(S(=O)(=O)O)cc2cc(S(=O)(=O)O)cc(N)c2c1O`, the Potency in the test on astro is 8.91 µM (active).

These data come from PubChem BioAssay (NCATS).
